Source: PubChem BioAssay
An excerpt weighted towards active compounds, which were near 1.3% of everything screened.
WRN inhibitor: blocks human WRN helicase | actives 0.46% (n = 360,000) | Potency, µM (top dose mostly 114 µM), inactives show at the top dose activity change, negative = inhibition, usual class: inhibitors | Q14191 | WRN helicase unwinding, fluorescent forked duplex, kinetic; note: potency is the fitted concentration of half-maximal effect; % is set by controls: 0 for no effect and ±100 for the full control effect; nearly all actives have a fitted effect of over 55% in size
Target sequence (Q14191 whole entry, looked up): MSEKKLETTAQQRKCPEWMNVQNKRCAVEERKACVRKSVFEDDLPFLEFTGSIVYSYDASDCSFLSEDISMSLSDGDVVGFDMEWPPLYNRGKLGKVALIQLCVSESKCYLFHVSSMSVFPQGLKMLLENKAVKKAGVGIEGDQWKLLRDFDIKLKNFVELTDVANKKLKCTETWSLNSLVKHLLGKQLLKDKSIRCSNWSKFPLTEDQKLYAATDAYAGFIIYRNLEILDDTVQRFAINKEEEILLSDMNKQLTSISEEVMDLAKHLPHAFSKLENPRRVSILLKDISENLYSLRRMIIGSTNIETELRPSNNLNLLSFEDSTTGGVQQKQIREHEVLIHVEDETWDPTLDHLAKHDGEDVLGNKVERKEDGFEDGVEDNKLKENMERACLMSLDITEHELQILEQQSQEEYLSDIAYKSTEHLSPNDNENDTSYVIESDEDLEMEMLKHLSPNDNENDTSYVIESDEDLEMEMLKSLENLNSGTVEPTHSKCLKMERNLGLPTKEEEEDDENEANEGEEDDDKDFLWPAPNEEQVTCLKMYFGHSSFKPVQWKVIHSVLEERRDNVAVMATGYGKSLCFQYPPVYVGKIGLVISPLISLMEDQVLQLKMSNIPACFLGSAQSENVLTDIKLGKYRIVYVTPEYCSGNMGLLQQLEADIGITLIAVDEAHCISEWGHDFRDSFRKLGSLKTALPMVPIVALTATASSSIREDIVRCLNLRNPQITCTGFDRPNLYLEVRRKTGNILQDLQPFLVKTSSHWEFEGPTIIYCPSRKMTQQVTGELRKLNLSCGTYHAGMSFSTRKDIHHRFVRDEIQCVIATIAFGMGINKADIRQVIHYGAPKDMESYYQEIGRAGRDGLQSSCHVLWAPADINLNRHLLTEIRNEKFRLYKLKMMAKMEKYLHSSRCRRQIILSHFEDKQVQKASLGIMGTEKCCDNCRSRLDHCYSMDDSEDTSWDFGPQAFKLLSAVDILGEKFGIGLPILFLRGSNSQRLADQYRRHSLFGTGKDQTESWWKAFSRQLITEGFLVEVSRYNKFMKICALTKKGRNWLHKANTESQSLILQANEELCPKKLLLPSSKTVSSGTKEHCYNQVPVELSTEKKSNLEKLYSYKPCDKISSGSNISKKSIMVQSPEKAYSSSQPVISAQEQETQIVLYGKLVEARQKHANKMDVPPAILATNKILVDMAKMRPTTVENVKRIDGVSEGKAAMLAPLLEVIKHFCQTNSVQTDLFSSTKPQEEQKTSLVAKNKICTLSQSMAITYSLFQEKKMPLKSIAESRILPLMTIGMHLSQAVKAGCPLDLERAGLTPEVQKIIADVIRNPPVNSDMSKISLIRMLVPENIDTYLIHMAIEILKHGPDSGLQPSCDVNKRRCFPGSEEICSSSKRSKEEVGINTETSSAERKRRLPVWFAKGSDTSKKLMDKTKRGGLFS
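Primary qHTS, 1536-well format. 20 nM WRN + compound, 15 min RT; start with 100 nM forked fluorophore/quencher duplex, 2 mM ATP (final); kinetic read ex 525/em 598 nm.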
Pin1 inh: human Pin1 inhibition; actives 0.009% (n = 390,000); Pin1 FP peptide displacement, HiFluor488, 10 min; Potency, µM (titrated, usually from 115 µM), for inactives: at the highest dose activity, negative = inhibition, actives largely listed as inhibitors; Q13526; AID 504891; active = well fitted inhibition curve with a large enough effect in the polarisation, with a control signal flat, not every such curve was filed as active; inconclusive = small, poorly fitted or top-dose-only effect, or effect the other way, or a change in a side signal; inactive = no such curve, though single readings can be large or run the other way; the % refers to the polarisation; note: potency is the fitted concentration of half-maximal effect; % is set by controls: 0 for no effect and ±100 for the full control effect
PI5P4K alpha inh: inhibitors of human PI5P4K alpha; PI5P4Kalpha enzyme, ADP-Glo luminescence, 60 min; hits give low values; max response, %; actives 1.2% (n = 330,000); active = max response of -50% or lower; inconclusive = between -30% and -50%; inactive = -30% or higher; note: value at the top dose of about 77 µM; % is set by controls: 0 for no effect and ±100 for the full control effect
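Human PI5P4Kalpha with substrate in 0.038 M HEPES pH 7.4, 0.28 mM EGTA, 0.1% CHAPS, 5% DMSO; reaction started with 5 microM ATP (final), 60 min at room temperature. ADP formed read by ADP-Glo luminescence.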
Tb PGK inh: blocks T. brucei phosphoglycerate kinase; PGK/GAPDH coupled, Kinase-Glo luminescence, 60 min; Potency, µM (titrated, usually from 57.5 µM), inactives show at the highest dose activity change, negative = inhibition, hits mostly inhibitors; actives 0.043% (n = 380,000); AID 602233; note: potency is the fitted concentration of half-maximal effect; % is set by controls: 0 for no effect and ±100 for the full control effect; nearly all actives have a fitted effect of over 60% in size
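Luminescent ATP detection (Kinase-Glo Plus) follows a 60-minute room-temperature incubation, with wells lacking PGK as controls. Buffer: 100 mM TEA (pH 7.6), 5 mM MgCl2, 0.01% Tween-20. Coupling enzyme GAPDH (100 nM final) supplies unstable 1,3-BPG in-well.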
GRP78 ERSR act: ER stress response induction in glioma; AID 602332; Potency, µM, without a hit: at the top dose activation, actives largely listed as activators; U87-MG GRP78 promoter luciferase reporter, 16 h; actives 0.02% (n = 420,000); note: potency is the fitted concentration of half-maximal effect; series mostly up to about 76 µM; % of control where 0% means no effect; nearly all actives have a fitted effect of over 35% in size
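Stably transfected U87-MG glioma cells carrying a GRP78-based luciferase sensor; 16 h compound incubation. Luminescence end-point read 10 min after Bright-Glo addition at room temperature.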
FEN1 inhibitor: inhibitors of human flap endonuclease 1; P39748; Recombinant FEN1 flap cleavage, fluorescence, 15 min; Potency, µM (doses to about 114 µM), for inactives: top-dose activity change, negative = inhibition, actives largely listed as inhibitors; actives 0.35% (n = 390,000); AID 588795; note: potency is the fitted concentration of half-maximal effect; % is set by controls: 0 for no effect and ±100 for the full control effect; nearly all actives have a fitted effect of over 65% in size
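Potency values derive from four-parameter Hill fits of normalized qHTS data. The reaction used 10 nM FEN1 preincubated 15 min at room temperature with compound, then 50 nM DNA substrate, read at 0 and 15 min.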
Active calls of the source: *; i = inactive; u = inconclusive; x = no result given; [ ] = another dose, or the depositor's remark. Unless noted, calls come from the whole dose curve; as a rule, active = well fitted curve in the direction sought with a large enough effect; inconclusive = small, poorly fitted or top-dose-only effect, or another doubt; inactive = no such curve, though single readings can be large; an effect the other way counts as inactive or inconclusive.

SMILES | WRN inhibitor | Pin1 inh | PI5P4K alpha inh | Tb PGK inh | GRP78 ERSR act | FEN1 inhibitor
CC1=Nc2ccccc2/C1=C/c1sc(=O)n(CC(=O)N2CCCC2)c1O | 3.3% | u | 0.2 | i | -2.9% | 0.9%
COc1ccc(C(=O)NCC2Cc3cc(C)cc(-c4nc5ccccc5s4)c3O2)c(OC)c1OC (stereo not given) | x | x | x | x | -4.5% | x
NC(=O)C1CCN(CC(=O)Nc2ccc3c(c2)OCO3)CC1 | 5.6% | x | -1.1 | i | -2.5% | x
CC1C(=O)N(Cc2cn(Cc3ccco3)nn2)CCS(=O)(=O)N1Cc1ccc(-c2cccnc2)cc1 (stereo not given) | 50.1µM* | x | u | x | -0.2% | x
O=C(O)Cc1ccc(C(=O)CSc2ccccc2)s1 | u | -3.0% | -58.7* | -15.0% | 4.2% | -31.8%
O=C(Nc1ccc(Nc2ccncc2)cc1)c1ccc(Nc2ccnc3ccc([N+](=O)[O-])cc23)cc1[N+](=O)[O-] | -33.2% | u | -53.8* | x | -3.2% | -23.5%
COc1ccc(/C=C2\SC(N)=NC2=O)cc1Br | -31.6% | 28.0% | -50.9* | -8.7% | 3.5% | -2.2%
c1ccc2sc(N3CCOCC3)nc2c1 | 1.7% | -0.8% | x | -11.5% | 2.5% | -2.9%
COc1ccc(N2Cc3cccc(C(=O)O)c3C2=O)cc1 | 50.1µM* | -18.0% | u | u | -2.3% | -16.5%
CCOCCCNC(=O)/C(C#N)=C/c1cc(Br)c(O)c(Br)c1 | -1.3% | -4.9% | -101.0* | i | 5.8% | -2.2%
Cc1ccccc1N1C(S)=C(C#N)C(=O)NC1c1ccco1 (stereo not given) | -7.8%[11.6 µM] | 9.5% | -53.1* | -2.5% | -2.6% | -17.6%
CC(=O)c1ccc2noc(-c3ccccc3)c2c1 | 1.7% | 2.2% | -3.2 | -4.7% | 1.3% | 1.7%
CCC1S/C(=N/C(=O)NC2CCCCC2)NC1=O (stereo not given) | 4.4% | -3.7% | -0.9 | -3.0% | -5.9% | -3.7%
COC(=O)c1ccc2c(c1)C(C)(C)C(/C=C/c1ccc(O)cc1)=[N+]2C | 50.1µM* | u | x | -0.2% | -12.2% | 44.7µM*
O=C(NC1CC1)C1CCN(S(=O)(=O)c2cc(Cl)ccc2Cl)CC1 | -6.3% | -6.8% | 3.7 | 3.3% | -5.1% | 16.1%
CSCCC(NC(=O)[C@H](Cc1c[nH]c2ccccc12)NC(=O)CNC(=O)[C@H](CCSC)NC(=O)[C@H](Cc1ccc(OS(=O)(=O)O)cc1)NC(=O)[C@@H](N)CC(=O)O)C(=O)N[C@@H](CC(=O)O)C(=O)N[C@@H](Cc1ccccc1)C(N)=O (stereo not given in full) | x | x | x | x | -1.8% | x
Cn1c2cc(S(C)=O)sc2c2cnn(Cc3cccc(N)c3)c(=O)c21 (stereo not given) | x | 2.5% | x | x | x | x
CCN(CC)C(=S)SSC(=S)N(CC)CC | 13.0% | -7.7% | -77.5* | 0.0% | -2.8% | u
COC(=O)C1=C(C)N(CCCC(=O)O)C(=O)NC1c1ccc2c(c1)OCO2 (stereo not given) | 0.2% | -4.8% | -62.0* | -3.4% | 0.6% | -4.2%
COc1cccc(C(=O)NCC2Cc3cccc(-c4cccnc4)c3O2)c1 (stereo not given) | x | x | x | x | 4.6% | x
N#Cc1c(-c2cccnc2)c2c([nH]c1=S)CCCC2 | -31.2% | 3.4% | -95.4* | -8.0% | -3.6% | 4.8%
Cn1cc(/C=C2\SC(=S)N(NC(=O)c3cccc(Cl)c3)C2=O)c2ccccc21 | 20µM* | u | 2.1 | -0.3% | -2.4% | 7.8%
O=[N+]([O-])c1ccc(O)c(/C=N/n2cnc3ccccc32)c1 | -4.6% | 7.6% | -14.8 | -12.6% | 5.5% | 13.8%
N#CCSc1nc2sccc2c(=O)n1-c1ccccc1 | -10.8% | 0.3% | -69.7* | -2.3% | -0.2% | -5.3%
COc1cccc(CN2C(=O)NC(C)(C3CCN(Cc4cc(F)cc(F)c4)CC3)C2=O)c1OC (stereo not given) | x | x | x | x | -4.4% | x
SMILES | WRN inhibitor | Pin1 inh | PI5P4K alpha inh | Tb PGK inh | GRP78 ERSR act | FEN1 inhibitor
O=C1ON=C(c2ccccc2)/C1=C/c1ccc(-c2ccccc2[N+](=O)[O-])o1 | u | x | -77.5* | i | -12.1% | -2.5%
COc1ccc(/C=C(\C#N)c2nc3ccc(C)cc3[nH]2)cc1Oc1ccc(C(F)(F)F)cc1[N+](=O)[O-] | -0.3% | 4.6% | -10.0 | -2.2% | 2.0% | -8.5%
C=CCn1c(SCc2nc3sc(C(=O)O)c(C)c3c(=O)[nH]2)nnc1-c1ccccc1 | -35.4%[57.1 µM] | -1.3% | -66.7* | -11.7% | -0.9% | -11.9%
O=C(NCCN1C(=O)S/C(=C\c2cccnc2)C1=O)C1=NN(c2ccccc2)C(=O)CC1 | u | 0.7% | -66.9* | -5.2% | -4.6% | -1.6%
N#C/C(=C\c1ccc(OCc2ccc(Br)cc2)cc1)C(=O)Nc1cccc(C(=O)O)c1 | -23.9%[11.6 µM] | x | -15.4 | -26.5% | -1.2% | u
CCN(CC)c1ccc(C=C2C(=O)OC(c3ccccc3)OC2=O)cc1 (stereo not given) | 50.1µM* | 24.5% | -2.1 | i | 2.2% | -2.5%
CCc1ccc(NC(=O)CC2C(=O)N(c3ccc(Cl)cc3)C(=O)N2C2CCCC2)cc1 (stereo not given) | x | u | x | -3.1% | -3.5% | 39.8µM*
CC(=O)c1ccccc1-c1ccc2c(c1)CC(CNC(=O)C[C@@H]1C[C@@H](C)NC(=S)N1)O2 (stereo not given in full) | x | x | x | x | 4.3% | x
CNc1nc(N/N=C/c2cc([N+](=O)[O-])ccc2F)nc(Nc2ccccc2)n1 | 4.0% | -0.7% | -20.4 | i | -7.9% | -1.8%
CCCCC1(C)NC(=S)N2N1C(=S)NC2(C)CCCC (stereo not given) | 56.2µM* | -0.1% | u | -3.0% | -1.9% | 5.7%
O=C(NCCCCc1ccccc1)C1CCN(c2nc(-c3ccc(Br)cc3)cs2)CC1 | x | 41.1% | x | x | x | x
N#Cc1c(-c2ccco2)c2c([nH]c1=S)CCCC2 | u | u | -78.4* | -16.4% | -3.0% | 6.8%
COc1ccc(OC)c(C2CC(=O)N3CN(c4ccccc4F)CSC3=C2C#N)c1 (stereo not given) | 5.2% | 0.4% | -93.5* | -4.4% | -2.0% | u
O=C1CCCC2=C1C1(CCCC1)N=C(Nc1nc3ccccc3n1Cc1ccccc1)N2 | x | 5.7% | x | x | x | x
CN(C)c1cccc(-c2ncnc(N3CCC(C(N)=O)CC3)n2)c1 | x | -22.7% | x | x | x | x
O=C1NC(=Nc2ccccc2Cl)S/C1=C\c1ccc(C(=O)O)cc1 | -8.4% | -5.1% | -65.2* | x | -3.3% | -26.4%
